Target: AMP-activated protein kinase, AMPK (Homo sapiens) (UniProt P54646+O43741+P54619+Q9UGJ0+Q9Y478+Q13131+Q9UGI9)
Test: AMP-dependent Kinase enzyme assay. An in vitro enzyme assay that detects ADP turnover that is directly proportional to AMPK activity. This uses naive AMPK that is activated during the assay with MK-8722
Assay type: functional
Set-up: scale not given: direction of the effect not stated beside the values
Settings: 30 µM

Going from `C[C@@H]1CN(Cc2nc(C(N)=O)no2)CC[C@@]1(O)C1CC1` to `C[C@@H]1CN(Cc2cc3ccccc3n2C)CC[C@@]1(O)C1CC1`, the Percent Effect rises from 0.276% to 14.8%.

Going from `Cc1ccc(C2(O)CCN(C(=O)CCn3ccc(=O)[nH]c3=O)CC2)nc1` to `COc1cccc2ccc(N3CCC(O)(c4ccc(C)cn4)CC3)nc12`, the Percent Effect rises from 1.66% to 11.8%.

Going from `CN(CCc1ccncc1)c1cnn(C)c(=O)c1Br` to `Cn1cc(CN(C(=O)c2ccc(O)c(Cl)c2)C2CC2)cn1`, the Percent Effect rises from -1.01% to 10.3%.

First: CSCC(C)(O)CNS(=O)(=O)c1cccc(Cl)c1 (stereo not given)
Second: CC(C)N(CC(=O)Nc1cccc(C(=O)N(C)C)c1)C1CC1
The Percent Effect of the first is lower: -5.75% for the first, 1.38% for the second.

First: Cc1cc(C(=O)N2CCCC(c3ccc(C(=O)O)cc3)C2)c(C)o1 (stereo not given)
Second: CC1(C)OC(=O)N(CC(=O)N2CCC(c3ccccc3Cl)C2)C1=O (stereo not given)
The Percent Effect of the first is lower: 4.65% for the first, 8.7% for the second.

Compared with `Cc1cc(N2CCC(n3cc(CN4CCSCC4)nn3)CC2)ccn1`, `O=C1CN(Cc2cn(CC3CCCN(C4CCSCC4)C3)nn2)CCN1` (stereo not given) is lower in Percent Effect: 2.21% for the first, -8.48% for the second.

Going from `Cc1ccc(S(=O)(=O)Cc2nsc(N(C)C)n2)c(C)c1` to `Cc1cc(C)c(-n2cccn2)c(CN2CCOCC(CN(C)C)C2)c1` (stereo not given), the Percent Effect falls from -0.477% to -0.542%.

First: O=C(NCC[S+]([O-])c1ccccc1)c1ccc2[nH]c(=O)[nH]c2c1 (stereo not given)
Second: CC(CC(=O)c1ccccc1)NC(=O)c1ccon1 (stereo not given)
The Percent Effect of the first is lower: 6.24% for the first, 8.5% for the second.

Compared with `Cc1cnn(C2CN(c3nc(-c4ccncc4)nc4c3CCC4)C2)c1`, `CC1CCCN(c2ncc(-c3ccccc3F)c(-c3nccn3C)n2)C1` (stereo not given) is higher in Percent Effect: 4.55% for the first, 9.01% for the second.

Compared with `CCC[C@@H]1CN(Cc2cnc(-c3cccs3)nc2)C[C@H]1C(=O)O`, `COCc1ncc(CN2CCC3(CCC(=O)N(CC(C)O)C3)CC2)cn1` (stereo not given) is higher in Percent Effect: -8.24% for the first, -3.44% for the second.

Compared with `Oc1c(F)cc(CNc2cccc(-c3nnc[nH]3)c2)cc1F`, `OC(CNCc1nnc2ccccn12)c1ccc2c(c1)OCCCO2` (stereo not given) is lower in Percent Effect: 40.3% for the first, 9.77% for the second.

Compared with `Cc1cc(C(=O)N(C)C2CCS(=O)(=O)C2)c2ccc(F)cc2n1` (stereo not given), `NC(=O)CN1CCC(C(=O)NCC(O)c2cccc(F)c2)CC1` (stereo not given) is higher in Percent Effect: -7.82% for the first, -5.48% for the second.

Going from `CCCN1CCC(N2CCC(Cn3cc(CC(C)O)nn3)CC2)CC1` (stereo not given) to `CCN(CC)C1CCN(c2ncnc3c2CCN(C(=O)C2CC2)C3)C1` (stereo not given), the Percent Effect rises from -7.12% to -3.94%.

Going from `Cc1cc(C)n2c(CNCc3ccc(OC(F)F)cc3)cnc2n1` to `Cc1cnccc1CNCc1ccc(OC23CCCN(CC2)C3)cc1` (stereo not given), the Percent Effect rises from -12.4% to -10.2%.

Compared with `O=C(C1CC1)N1CCCC(C2=Nc3ccccc3S(=O)(=O)N2)C1` (stereo not given), `N#CC1CCN(C(=O)CN2CC(c3ccccc3)CC2=O)CC1` (stereo not given) is lower in Percent Effect: 24.4% for the first, 5.49% for the second.

Going from `COc1ccc(CCn2cnc(C#N)n2)cc1` to `CCN(C(=O)Cn1cc(Cl)cn1)c1ccccc1`, the Percent Effect falls from -6.21% to -10.4%.

Going from `Cc1c(NC(=O)c2ncn[nH]2)cccc1C(=O)NC(C)(C)C` to `Cc1ccc(Cl)c(C)c1NC(=O)N1CCCN(Cc2ccccn2)CC1`, the Percent Effect falls from 5.84% to 2.6%.

Going from `CC(CNC(=O)c1cnc[nH]1)Oc1ccccc1Br` (stereo not given) to `COC(=O)C1CCN(C(=O)Cn2nc(C)nc2-c2ccccc2)CC1`, the Percent Effect falls from 10.3% to -7.76%.

First: Cc1nccn1-c1nccnc1C1CCCN(C2CCCC2)C1 (stereo not given)
Second: Cc1ccc(C(NC(=O)CCCN2CCCCC2)C(=O)O)cc1 (stereo not given)
The Percent Effect of the first is higher: 12.6% for the first, 11.8% for the second.

First: CN(CCc1cccs1)CCc1nccs1
Second: CC1(C)OC(=O)N(CCCC(=O)c2ccc(F)cc2)C1=O
The Percent Effect of the first is higher: -4.34% for the first, -8.28% for the second.
